Several values for one entry are separate records, joined by “and”; a condition that tells them apart may be missing. Equal entries are not always repeated. Results filed as inconclusive are left out. More than one record can exist for a structure, and the calls need not agree. Activity calls are given as the source filed them. Unless noted, the call rests on the fitted dose curve; in most records, active means well fitted curve in the direction sought with a large enough effect; inconclusive means small, poorly fitted or top-dose-only effect, or another doubt; inactive means no such curve, though single readings can be large; an effect the other way counts as inactive or inconclusive.
Columns and labels:
[1] = biological target: Cytochrome P450 3A4 (Homo sapiens) (UniProt P08684); experiment: qHTS Assay for Activators of Cytochrome P450 3A4 (AID 885); further: nearly all actives have a fitted effect of over 65% in size
Procedure, shortened: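 CYP3A4 activity: Luciferin-PPXE O-dealkylation, 25uM substrate, 200mM KPO4, RT throughout. Read-out is luciferase luminescence; higher values reflect activation.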

[2] = Confirmation and Secondary Assay for Modulators of Hemoglobin Beta Chain Splicing at IVS2 654 locus (AID 910);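 further: per-well total GFP intensity by laser scanning cytometry after 2-day treatment; % of control where 0% means no effect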
Procedure, shortened: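 HeLa cells stably carrying EGFP interrupted by mutant beta-globin IVS2-654 intron (CMV-driven) were treated with compound for 2 days at 37C; corrected splicing was scored as total peak GFP intensity per well (488 nm excitation, 500-520 nm emission).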

[3] = Confirmation and Secondary Assay for Modulators of Hemoglobin Beta Chain Splicing at IVS2 705 locus (AID 930);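 further: HeLa cells stably expressing the EGFP-705 splicing reporter; GFP fluorescence per well restored by corrected splicing of the IVS2-705 intron in EGFP; % of control where 0% means no effect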
Procedure, shortened: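 Splice-correction reporter: EGFP cDNA split by beta-globin intron 2 bearing the 705 mutation, stably in HeLa. Compound incubation 2 days, 37C; fluorescent objects 5-250 µm summed per well.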

[4] = qHTS Assay for Lipid Storage Modulators (AID 1519; calls by dose curve); conditions: Drosophila S3 cells, BODIPY lipid droplet/cell ratio, laser cytometry, cells loaded with oleic acid
Procedure, shortened: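 Cells seeded at 5,000 per well were treated with compounds over a concentration series and loaded with oleic acid (400 uM, as added). Lipid droplet fluorescence (488 nm excitation, 500-530 nm channel) was read by laser-scanning cytometry and normalized to 20 uM Triacsin C.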

[5] = Confirmatory screen GU Rhodamine qHTS for Zika virus inhibitors qHTS (AID 1347157); further: nearly all actives have a fitted effect of over 70% in size; further: potency means the concentration at half of the fitted maximal effect;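 on activity change, negative = inhibition: plate controls were no-inhibitor wells for no effect and no-enzyme wells for full effect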
Procedure, shortened: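 Percent inhibition derives from the 15-min fluorescence change (ex 480, em 540 nm), normalized to no-enzyme and no-inhibitor wells. Reactions contained 25 nM NS2B-NS3 complex and 1.5 microM substrate in 10 mM Tris-HCl pH 8.0.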

[6] = ZIKV-mCherry secondary qHTS for Zika virus inhibitors (AID 1347158); further: top concentration of the series differs between compounds
Procedure, shortened: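 Read-out is percent infection: mCherry-positive Vero cells (nuclear-proximal intensity >450 RFU, 3 SD above negative controls) counted by high-content imaging of Hoechst-stained, PFA-fixed wells after 48-72 h with ZIKV-mCherry at MOI 1 and compound.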

[7] = Confirmatory screen NINDS Rhodamine qHTS for Zika virus inhibitors (AID 1347161); further: nearly all actives have a fitted effect of over 60% in size; further: potency means the concentration at half of the fitted maximal effect;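 on activity change, negative = inhibition: purified Zika NS2B-NS3 protease with linked NS2B cofactor domain and Rhodamine110 peptide substrate; plate controls were no-inhibitor control for no effect and no-enzyme control for full effect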
Procedure, shortened: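 Aprotinin served as in-plate control. Conditions: 25 nM linked NS2B-NS3, pH 8.0 Tris buffer, titrated compounds, 15 min preincubation and 15 min reaction with 1.5 microM Rhod110 substrate at room temperature.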

[8] = test system: Zika virus NS2B-NS3 protease (linked); experiment: 384 well plate NINDS AMC confirmatory qHTS for Zika virus inhibitors (AID 1347163); further: potency means the concentration at half of the fitted maximal effect; nearly all actives have a fitted effect of over 50% in size
Procedure, shortened: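 Enzyme (5, 30 or 60 nM final) first met test compounds for ~15 min. The AMC-tagged peptide Ac-VKTGKR-AMC followed at 30 microM. Fluorescence was then recorded at 25 min and scaled against no-enzyme and no-inhibitor wells.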

[9] = test system: Zika virus NS2B-NS3 protease (linked construct); experiment: 384 well plate NINDS Rhodamine confirmatory qHTS for Zika virus inhibitors (AID 1347164);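 further: fluorescence from protease cleavage of Ac-LKRR-rhodamine 110 substrate; nearly all actives have a fitted effect of over 65% in size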; further: potency means the concentration at half of the fitted maximal effect
Procedure, shortened: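 Fluorescence read at ex 485 nm/em 538 nm, 25 min after adding 10 microM Ac-LKRR-Rd substrate at room temperature in the dark; signal normalized to no-enzyme and no-inhibitor controls. Enzyme final 5, 30 or 60 nM; compounds, ~15 min preincubation.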

[10] = Tertiary RLuc qRT-PCR qHTS assay for Zika virus inhibitors (AID 1347169); further: top concentration of the series differs between compounds; on the % scale 0 is the no-effect control and ±100 the full control effect; nearly all actives have a fitted effect of over 55% in size
Procedure, shortened: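 Luminescence read-out: live-cell Renilla luciferase substrate applied to infected Vero cells, signal measured after 1-1.5 hrs. Cells had received compound before ZIKV-RLuc (Cambodian strain, MOI 1-2) infection and were incubated 48-72 hrs at 37 degrees C.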

[11] = biological target: Calcium and integrin-binding protein 1 (Homo sapiens) (UniProt Q99828); experiment: Primary qHTS for Identification of Calcium Integrin Binding Protein 1 (CIB1) Competitor (AID 1508620);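 further: GST tagged CIB1 binding a fluorescein labelled alphaIIb integrin peptide tracer; top concentration of the series differs between compounds; on the % scale 0 is the no-effect control and ±100 the full control effect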
Procedure, shortened: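 Fluorescence polarization competition: CIB1-GST (1 uM final) preincubated with compound 15 min at room temperature, then FITC-labeled alphaIIb peptide (100 nM final) added for another 15 min. Polarization read at Ex 480/Em 540.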

[12] = biological target: Rap guanine nucleotide exchange factor 3 (Homo sapiens) (UniProt O95398); experiment: Confirmatory qHTS for antagonist of cAMP-regulated guanine nucleotide exchange factor 3 (EPAC1) (AID 1645880);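 further: plate controls were DMSO only for no effect and full effect of the ATA control for full effect; nearly all actives have a fitted effect of over 55% in size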
Procedure, shortened: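 Released BODIPY-GDP fluoresces less than Rap1-bound BODIPY-GDP; the signal is followed at 480/540 nm at 5-min intervals over 30 min, after 5 min at room temperature. Reactions contain 100 nM EPAC1, 250 nM RAP1B-BODIPY-GDP and 50 uM GDP; results are normalized to ATA and DMSO.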

[13] = biological target: Rap guanine nucleotide exchange factor 4 (Homo sapiens) (UniProt Q8WZA2); experiment: Confirmatory qHTS for antagonist of cAMP-regulated guanine nucleotide exchange factor 4 (EPAC2) (AID 1645885); further: on the % scale 0 is the no-effect control and ±100 the full control effect; nearly all actives have a fitted effect of over 25% in size
[14] = biological target: Rap guanine nucleotide exchange factor 3 (Homo sapiens) (UniProt O95398); experiment: Counterscreen qHTS for antagonist of cAMP-regulated guanine nucleotide exchange factor 3 (EPAC1) (AID 1645888); further: % of control where 0% means no effect
Procedure, shortened: (§1)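 Measured: fluorescence of BODIPY-GDP bound to Rap1B, which falls as exchange proceeds. Conditions include 50 uM competing GDP, 5 and 30 min reads, and a later cAMP challenge for antagonist detection.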

[15] = biological target: Rap guanine nucleotide exchange factor 3 (Homo sapiens) (UniProt O95398); experiment: Counterscreen qHTS for agonist of cAMP-regulated guanine nucleotide exchange factor 3 (EPAC1) (AID 1645889); further: potency means the concentration at half of the fitted maximal effect; nearly all actives have a fitted effect of over 40% in size
Procedure, shortened: as §1

[16] = AP1 Signaling Pathway (AID 357; active means well fitted curve in either direction with a large enough effect, not every such curve was filed as active;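 further: ME-180 reporter cells stimulated with EGF at its EC50 level; on the % scale 0 is the no-effect control and ±100 the full control effect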); conditions: ME-180 AP-1-bla reporter, EGF-induced, beta-lactamase ratio, 5 h; at 17.2 µM (top of the series)
Procedure, shortened: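 A ratiometric CCF4 readout (405 nm excitation; 460 and 530 nm emission) quantified AP-1-driven beta-lactamase in ME-180 cells after 5 h with compound and EC50 EGF; AC50 values were derived for activators and inhibitors.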

[17] = biological target: Cytochrome P450 1A2 (Homo sapiens) (UniProt P05177); experiment: p450-cyp1a2 (AID 410; calls by dose curve; further: potency means the concentration at half of the fitted maximal effect)
Procedure, shortened: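 20nM CYP1A2, 100uM Luciferin-ME (=Km), 100mM KPO4; cpd 10 min RT; +NADPH regen, 60 min RT; stop/detect 20 min; luminescence. Normalized to furafylline 57 uM = full inhibition.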

[18] = NFAT Signaling Pathway (AID 444; active means well fitted curve in either direction with a large enough effect, not every such curve was filed as active;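 further: carbachol stimulus at about its EC50 of 1 µM final; on the % scale 0 is the no-effect control and ±100 the full control effect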); conditions: Jurkat NFAT-bla M1, carbachol, beta-lactamase ratio, 5 h; at 17.2 µM (top of the series)
Procedure, shortened: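 Jurkat cells carrying an NFAT-driven β-lactamase reporter and co-transfected muscarinic M1 receptor were treated with compound plus carbachol (1 uM final, an EC50 level) for 5 h at 37 °C. CCF4 loading followed for 1 h at RT; 460/530 nm ratio gave %activity.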

[19] = Stat Signaling Pathway (AID 446; active means well fitted curve in either direction with a large enough effect, not every such curve was filed as active;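 further: ME-180 cervical cancer cells given 40 pM IL-6 alongside compound; SIE-controlled beta-lactamase reporter measured as 460/530 nm FRET emission ratio; on the % scale 0 is the no-effect control and ±100 the full control effect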); conditions: ME-180 (cervical carcinoma) SIE beta-lactamase reporter, IL-6 stimulated, 5 h; at 17.2 µM (top of the series)
Procedure, shortened: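 Compound effects on IL-6-induced STAT reporter activity were measured in ME-180 cells. After overnight culture, cells were co-treated with 40 pM IL-6 for 5 hrs before beta-lactamase substrate loading at room temperature.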

[20] = biological target: Glucocorticoid receptor (Homo sapiens) (UniProt P04150); experiment: GR-GFP Redistribution (AID 450;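 active means compounds whose dose series gives a full or clear partial fitted curve of increased nuclear translocation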; further: potency means the concentration at half of the fitted maximal effect); conditions: U2OS GR-GFP nuclear translocation, laser cytometry, 2 h
[21] = biological target: Glucocorticoid receptor (Homo sapiens) (UniProt P04150); experiment: GR-EFC Redistribution (AID 451; calls by dose curve; further: potency means the concentration at half of the fitted maximal effect); conditions: CHO-K1 GR-EFC translocation, beta-gal luminescence, 2 h
Procedure, shortened: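 CHO-K1 cells stably expressing nuclear-localized β-gal enzyme acceptor and GR fused C-terminally to the enzyme donor fragment; ligand-driven nuclear translocation restores β-gal by complementation. Compounds titrated up to 46 uM final, 2 h at 37 °C; luminescence read.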

[22] = biological target: 3',5'-cyclic-AMP phosphodiesterase 4B (Homo sapiens) (UniProt Q07343); experiment: qHTS Assay for Inhibitors of PDE-IV (AID 607; active means well fitted activation curve with a large enough effect in the main read-out, with a control signal flat, not every such curve was filed as active; further: % of control where 0% means no effect)
Procedure, shortened: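 ACTOne HEK293 cells carry a modified cAMP-gated CNG channel and express endogenous PDE4; plated 1000 cells/well, compounds up to 22.9 uM final. Membrane-potential dye fluorescence (ex 535/em 590) was read; parental cells received 10 uM forskolin + 100 uM RO 20-1724.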

[23] = biological target: Cytochrome P450 3A4 (Homo sapiens) (UniProt P08684); experiment: qHTS Assay for Inhibitors and Substrates of Cytochrome P450 3A4 (AID 884); further: potency means the concentration at half of the fitted maximal effect; nearly all actives have a fitted effect of over 50% in size
Procedure, shortened: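 Luminescent readout of luciferin produced by CYP3A4 (20 nM) dealkylation of Luciferin-PPXE, 25 uM (its KM). NADPH-driven reaction ran 60 min at RT after 10 min compound preincubation; data scaled to 57 uM ketoconazole as 100% inhibition.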

[24] = biological target: Cytochrome P450 2D6 (Homo sapiens) (UniProt P10635); experiment: qHTS Assay for Inhibitors and Substrates of Cytochrome P450 2D6 (AID 891);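 further: luciferin methyl ether substrate demethylated by CYP2D6 with NADPH regeneration; on the % scale 0 is the no-effect control and ±100 the full control effect; nearly all actives have a fitted effect of over 60% in size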
Procedure, shortened: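 Luminescent read-out of luciferin formed by 5 nM human CYP2D6 demethylating 30 uM Luciferin-ME EGE (Km level) over 60 min at room temperature after NADPH regeneration addition. Data normalized to full inhibition by 1.43 uM quinidine.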

[25] = biological target: Cytochrome P450 2C19 (Homo sapiens) (UniProt P33261); experiment: qHTS Assay for Inhibitors and Substrates of Cytochrome P450 2C19 (AID 899); further: nearly all actives have a fitted effect of over 60% in size
Procedure, shortened: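 In 50mM KPO4, the reaction held 5nM enzyme and KM-level (10uM) Luciferin-H EGE; it ran 60 min at 37C after NADPH regeneration and a 10 min compound preincubation. Luminescence values were scaled to 57uM ketoconazole as complete inhibition.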

[26] = biological target: Ubiquitin carboxyl-terminal hydrolase 1 (Homo sapiens) (UniProt O94782); experiment: Inhibitors of USP1/UAF1: Pilot qHTS (AID 504865); further: potency means the concentration at half of the fitted maximal effect; nearly all actives have a fitted effect of over 35% in size
Procedure, shortened: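 1nM USP1/UAF1 + cpd, 15 min RT; start w/ Ub-Rho 150nM final; kinetic FL 480/540 nm, 6 reads q60 s. Buffer 50mM HEPES pH 7.8, 0.5mM EDTA, 1mM TCEP, 0.01% Tween-20, 0.1 mg/ml BSA.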

[27] = biological target: DNA dC->dU-editing enzyme APOBEC-3G (Homo sapiens) (UniProt Q9HC16); experiment: qHTS for inhibitors of Vif-A3G interactions: Validation (AID 588379); further: 0% is about no effect
Procedure, shortened: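 Yellow fluorescence (Ex 488, Em 500-530) of Vif-coexpressing HeLa A3G-eYFP cells, scanned by Acumen cytometer, reports blocked A3G degradation. Cells plated at 700/well overnight at 37 deg C before compound addition, then a further overnight compound incubation at 37 deg C.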

[28] = Confirmatory qHTS for small molecule stabilizers of the endoplasmic reticulum resident proteome: Secreted ER Calcium Modulated Protein (SERCaMP) assay (AID 1508628); further: potency means the concentration at half of the fitted maximal effect; nearly all actives have a fitted effect of over 40% in size
Procedure, shortened: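 GLuc-SERCaMP-expressing SH-SY5Y cells, pretreated 16 h with compound, are challenged with thapsigargin to empty ER calcium stores; after 4 h, coelenterazine is added directly to the medium and luminescence is imaged.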

[29] = Primary qHTS for small molecule stabilizers of the endoplasmic reticulum resident proteome: Secreted ER Calcium Modulated Protein (SERCaMP) assay (AID 1508630); further: on the % scale 0 is the no-effect control and ±100 the full control effect
Procedure, shortened: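 The SH-SY5Y reporter protocol was run at 3 concentrations up to 38.3 uM (primary) or 11 concentrations (follow-up): 16 h compound, 100 nM thapsigargin for 4 h, then extracellular luciferase luminescence.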

[30] = measured here: cell count channel max response
[31] = measured here: lipid channel max response

Glucocorticoid receptor (Homo sapiens), sequence (P04150 whole entry, looked up, the tested form may be a part): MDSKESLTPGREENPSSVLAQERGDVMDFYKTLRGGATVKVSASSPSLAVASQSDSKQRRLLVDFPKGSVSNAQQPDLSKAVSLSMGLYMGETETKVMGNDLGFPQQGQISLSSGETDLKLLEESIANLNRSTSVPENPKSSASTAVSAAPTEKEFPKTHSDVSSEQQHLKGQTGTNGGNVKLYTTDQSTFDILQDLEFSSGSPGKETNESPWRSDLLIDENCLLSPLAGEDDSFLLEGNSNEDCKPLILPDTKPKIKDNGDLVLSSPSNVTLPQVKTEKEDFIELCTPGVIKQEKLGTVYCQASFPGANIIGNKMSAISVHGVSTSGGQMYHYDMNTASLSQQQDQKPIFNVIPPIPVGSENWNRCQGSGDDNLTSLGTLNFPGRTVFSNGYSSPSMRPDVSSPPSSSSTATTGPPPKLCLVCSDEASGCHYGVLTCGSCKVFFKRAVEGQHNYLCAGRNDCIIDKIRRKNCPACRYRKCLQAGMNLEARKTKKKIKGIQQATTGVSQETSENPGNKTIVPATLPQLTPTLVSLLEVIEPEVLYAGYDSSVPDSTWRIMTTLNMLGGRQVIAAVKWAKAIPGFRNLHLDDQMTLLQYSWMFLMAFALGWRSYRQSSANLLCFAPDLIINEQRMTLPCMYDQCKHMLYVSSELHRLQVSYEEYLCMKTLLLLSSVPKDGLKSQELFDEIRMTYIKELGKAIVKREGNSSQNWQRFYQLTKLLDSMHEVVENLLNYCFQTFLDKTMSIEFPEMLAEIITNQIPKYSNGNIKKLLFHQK
Cytochrome P450 3A4 (Homo sapiens), sequence (P08684 whole entry, looked up): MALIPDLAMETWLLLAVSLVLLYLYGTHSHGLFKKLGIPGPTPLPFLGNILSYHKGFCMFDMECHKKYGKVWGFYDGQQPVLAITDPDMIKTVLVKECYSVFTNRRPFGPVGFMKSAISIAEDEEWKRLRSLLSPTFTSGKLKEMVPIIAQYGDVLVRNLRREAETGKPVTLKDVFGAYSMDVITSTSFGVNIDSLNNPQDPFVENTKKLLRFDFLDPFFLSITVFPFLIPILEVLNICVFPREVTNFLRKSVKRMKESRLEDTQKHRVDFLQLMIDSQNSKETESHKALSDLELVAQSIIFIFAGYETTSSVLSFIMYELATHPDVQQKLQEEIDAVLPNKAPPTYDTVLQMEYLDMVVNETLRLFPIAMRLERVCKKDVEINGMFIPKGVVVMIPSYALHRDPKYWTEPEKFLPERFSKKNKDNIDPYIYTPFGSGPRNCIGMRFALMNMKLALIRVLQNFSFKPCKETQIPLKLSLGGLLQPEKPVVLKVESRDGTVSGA
Rap guanine nucleotide exchange factor 3 (Homo sapiens), sequence (O95398 whole entry, looked up): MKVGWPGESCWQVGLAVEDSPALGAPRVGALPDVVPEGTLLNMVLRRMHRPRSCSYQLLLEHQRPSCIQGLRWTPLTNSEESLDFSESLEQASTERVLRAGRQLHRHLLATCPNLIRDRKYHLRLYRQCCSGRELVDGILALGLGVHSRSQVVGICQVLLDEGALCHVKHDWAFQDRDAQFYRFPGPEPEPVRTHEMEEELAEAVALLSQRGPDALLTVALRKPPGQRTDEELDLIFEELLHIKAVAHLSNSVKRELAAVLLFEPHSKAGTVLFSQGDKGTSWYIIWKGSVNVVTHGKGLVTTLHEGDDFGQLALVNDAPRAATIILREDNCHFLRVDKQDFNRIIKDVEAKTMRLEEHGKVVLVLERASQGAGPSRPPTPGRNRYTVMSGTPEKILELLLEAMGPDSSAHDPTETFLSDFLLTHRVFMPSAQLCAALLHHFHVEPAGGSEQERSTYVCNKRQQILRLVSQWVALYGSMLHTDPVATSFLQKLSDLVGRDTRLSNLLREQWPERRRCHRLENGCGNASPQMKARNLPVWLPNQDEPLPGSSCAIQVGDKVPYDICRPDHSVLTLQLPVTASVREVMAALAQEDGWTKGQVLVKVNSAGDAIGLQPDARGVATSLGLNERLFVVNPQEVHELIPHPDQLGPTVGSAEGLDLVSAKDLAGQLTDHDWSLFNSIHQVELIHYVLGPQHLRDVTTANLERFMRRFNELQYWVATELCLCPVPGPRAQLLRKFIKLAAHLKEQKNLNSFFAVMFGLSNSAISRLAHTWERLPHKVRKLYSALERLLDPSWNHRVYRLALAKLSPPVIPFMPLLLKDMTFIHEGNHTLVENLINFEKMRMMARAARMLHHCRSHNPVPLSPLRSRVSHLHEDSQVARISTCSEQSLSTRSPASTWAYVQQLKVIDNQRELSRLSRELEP
Cytochrome P450 1A2 (Homo sapiens), sequence (P05177 whole entry, looked up): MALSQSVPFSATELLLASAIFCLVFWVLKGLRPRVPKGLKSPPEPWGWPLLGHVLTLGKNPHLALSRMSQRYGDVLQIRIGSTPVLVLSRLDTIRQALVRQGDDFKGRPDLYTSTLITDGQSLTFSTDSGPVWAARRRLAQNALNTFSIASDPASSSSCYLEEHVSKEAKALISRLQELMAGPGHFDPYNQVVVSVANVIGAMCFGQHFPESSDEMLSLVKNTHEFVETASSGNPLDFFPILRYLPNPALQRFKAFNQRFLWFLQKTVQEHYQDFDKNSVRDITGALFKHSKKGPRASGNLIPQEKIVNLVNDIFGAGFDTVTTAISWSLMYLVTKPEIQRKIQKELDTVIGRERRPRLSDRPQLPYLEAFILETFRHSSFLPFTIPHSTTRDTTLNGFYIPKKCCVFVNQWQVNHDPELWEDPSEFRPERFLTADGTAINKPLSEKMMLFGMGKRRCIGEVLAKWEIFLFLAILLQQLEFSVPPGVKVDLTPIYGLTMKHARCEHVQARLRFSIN
3',5'-cyclic-AMP phosphodiesterase 4B (Homo sapiens), sequence (Q07343 whole entry, looked up): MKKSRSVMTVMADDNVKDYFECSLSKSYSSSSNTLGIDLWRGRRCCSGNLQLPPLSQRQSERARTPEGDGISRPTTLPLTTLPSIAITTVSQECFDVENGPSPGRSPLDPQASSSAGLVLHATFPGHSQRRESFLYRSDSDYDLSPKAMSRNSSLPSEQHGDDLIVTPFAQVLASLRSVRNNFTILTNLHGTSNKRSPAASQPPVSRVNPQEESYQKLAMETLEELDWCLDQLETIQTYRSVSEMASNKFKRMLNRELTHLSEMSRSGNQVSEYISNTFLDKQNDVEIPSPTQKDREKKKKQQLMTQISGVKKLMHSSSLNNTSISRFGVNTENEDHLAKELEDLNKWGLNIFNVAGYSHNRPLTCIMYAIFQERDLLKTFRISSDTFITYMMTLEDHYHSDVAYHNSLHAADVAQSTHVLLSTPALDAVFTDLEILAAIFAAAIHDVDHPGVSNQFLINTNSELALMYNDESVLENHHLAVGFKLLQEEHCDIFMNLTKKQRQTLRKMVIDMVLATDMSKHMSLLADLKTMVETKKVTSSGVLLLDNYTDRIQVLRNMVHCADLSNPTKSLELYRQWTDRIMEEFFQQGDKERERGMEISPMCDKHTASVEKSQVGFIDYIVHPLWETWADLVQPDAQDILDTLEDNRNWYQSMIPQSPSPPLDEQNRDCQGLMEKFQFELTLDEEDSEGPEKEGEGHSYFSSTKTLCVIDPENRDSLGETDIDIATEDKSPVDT
Cytochrome P450 2C19 (Homo sapiens), sequence (P33261 whole entry, looked up): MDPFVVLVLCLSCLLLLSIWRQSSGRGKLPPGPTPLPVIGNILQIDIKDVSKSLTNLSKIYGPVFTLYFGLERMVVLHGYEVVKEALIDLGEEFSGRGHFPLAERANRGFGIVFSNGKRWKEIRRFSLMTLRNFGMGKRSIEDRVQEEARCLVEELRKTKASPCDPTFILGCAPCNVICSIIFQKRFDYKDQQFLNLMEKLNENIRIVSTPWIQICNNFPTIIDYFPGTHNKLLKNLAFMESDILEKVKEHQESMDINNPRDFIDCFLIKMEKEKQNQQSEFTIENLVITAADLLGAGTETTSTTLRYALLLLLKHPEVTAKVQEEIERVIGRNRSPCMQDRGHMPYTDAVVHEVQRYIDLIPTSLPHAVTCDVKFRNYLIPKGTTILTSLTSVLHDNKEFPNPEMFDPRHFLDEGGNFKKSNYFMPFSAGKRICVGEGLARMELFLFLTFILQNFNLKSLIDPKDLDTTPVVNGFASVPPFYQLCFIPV
Ubiquitin carboxyl-terminal hydrolase 1 (Homo sapiens), sequence (O94782 whole entry, looked up): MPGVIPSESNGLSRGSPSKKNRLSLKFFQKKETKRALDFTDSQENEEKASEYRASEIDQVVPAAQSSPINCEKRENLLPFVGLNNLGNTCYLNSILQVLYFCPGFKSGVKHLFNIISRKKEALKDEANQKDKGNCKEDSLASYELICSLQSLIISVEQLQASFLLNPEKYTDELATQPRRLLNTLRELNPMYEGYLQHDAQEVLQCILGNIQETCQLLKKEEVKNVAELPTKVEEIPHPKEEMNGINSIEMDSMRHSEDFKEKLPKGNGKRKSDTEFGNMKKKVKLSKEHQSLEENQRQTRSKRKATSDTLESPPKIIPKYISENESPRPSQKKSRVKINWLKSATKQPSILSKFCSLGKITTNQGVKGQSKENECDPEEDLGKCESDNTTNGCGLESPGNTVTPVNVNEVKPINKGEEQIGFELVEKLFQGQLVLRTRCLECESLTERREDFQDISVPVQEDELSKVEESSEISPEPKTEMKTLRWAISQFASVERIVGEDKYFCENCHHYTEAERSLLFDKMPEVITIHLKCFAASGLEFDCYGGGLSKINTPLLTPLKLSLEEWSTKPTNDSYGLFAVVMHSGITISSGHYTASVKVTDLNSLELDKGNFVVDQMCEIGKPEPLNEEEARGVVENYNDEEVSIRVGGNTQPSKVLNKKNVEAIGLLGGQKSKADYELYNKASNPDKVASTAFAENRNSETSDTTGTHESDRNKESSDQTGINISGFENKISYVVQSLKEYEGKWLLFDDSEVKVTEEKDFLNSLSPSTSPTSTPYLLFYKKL
Calcium and integrin-binding protein 1 (Homo sapiens), sequence (Q99828 whole entry, looked up): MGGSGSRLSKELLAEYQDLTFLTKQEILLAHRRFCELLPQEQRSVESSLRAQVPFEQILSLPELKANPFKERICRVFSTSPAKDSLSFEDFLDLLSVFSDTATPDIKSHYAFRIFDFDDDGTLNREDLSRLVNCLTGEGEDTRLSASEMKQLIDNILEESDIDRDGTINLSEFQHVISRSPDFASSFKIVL

O=C(O[C@@H]1Cc2c(O)cc(O)cc2OC1c1ccc(O)c(O)c1)c1cc(O)c(O)c(O)c1 (stereo partly specified)
-4.33%: max response [4, 31]
inactive: Potency [1] | outcome [2] | outcome [3] | activity change, negative = inhibition ([4]; at 57.5 µM (top of the series)) 6.43% | Potency [6] | Potency [10]
-10%: max response [4, 30]
active: Potency [5] 35.5 µM | Potency [7] 14.1 µM | Potency [8] 25.1 µM | Potency [9] 0.708 µM

COC(=O)c1ccc([C@H]2Nc3ccc(S(=O)(=O)Nc4cccc(C)c4)cc3[C@H]3C=CC[C@H]32)cc1
inactive: Potency [6] | Potency [10]
active: Potency [5] 25.1 µM | Potency [7] 25.1 µM | Potency [8] 141 µM | Potency [9] 158 µM

COc1ccc2c(c1)Oc1nc(-c3ccc(C)s3)nc(SCC(=O)Nc3cccc(C(=O)O)c3)c1C2
inactive: Potency [6] | Potency [10] | outcome [11]
active: Potency [5] 5.01 µM | Potency [7] 5.62 µM

CCOC(=O)c1ccc(NC(=O)c2nc(SCc3ccc(F)cc3)ncc2Cl)cc1
inactive: Potency [5] | Potency [7] | Potency [10]

O=C(O)c1ccccc1-c1c2cc(I)c(=O)c(I)c-2oc2c(I)c(O)c(I)cc12
active: Potency [5] 14.1 µM | Potency [8] 56.2 µM | Potency [15] 7.08 µM
inactive: Potency [6] | Potency [9] | Potency [10] | Potency [12] | activity change, negative = inhibition [13] 12.6% [at 12.7 µM] | activity change, negative = inhibition [14] 212% [at 30.8 µM]

CCOC(=O)c1ccc(CN(Cc2ccc(F)cc2)S(=O)(=O)c2cc(C(=O)Nc3cccc(C(F)(F)F)c3)ccc2F)cc1
inactive: Potency [5] | Potency [7]

COc1cc(-c2ccc(N=Nc3ccc4c(S(=O)(=O)O)cc(S(=O)(=O)O)c(N)c4c3O)c(OC)c2)ccc1N=Nc1ccc2c(S(=O)(=O)O)cc(S(=O)(=O)O)c(N)c2c1O
1.95%: max response [4, 30]
inactive: activity change, negative = inhibition [16] 15% | activity change, negative = inhibition [18] 0.00688% | activity, negative = inhibition [19] -15.7% | Potency [20] > 20.6 µM and > 46 µM | Potency [21] > 20.6 µM and > 46 µM | Potency [22] | Potency [1] | Potency [24] | activity change, negative = inhibition ([4]; at 25.7 µM (top of the series)) 3.4% | Potency [27] | Potency [6] | Potency [9] | Potency [10] | activity change, negative = inhibition [29] -28.6% [at 7.35 µM]
8.3%: max response [4, 31]
3.98 µM (active) and inactive: Potency [25]
active: Potency [17] 12.6 µM and 20 µM | Potency [23] 15.8 µM | Potency [26] 17.8 µM and 8.91 µM | Potency [5] 2.82 µM | Potency [7] 2 µM | Potency [8] 7.08 µM | Potency [28] 28.2 µM

Reference: PubChem BioAssay (NCATS)
